The results in this text go back to PubChem BioAssay AID1347171 (National Center for Advancing Translational Sciences (NCATS), 2019).

Records with an inconclusive call do not appear. A number with no mark means an inactive call. Active and inactive are the calls of the source. The call rests on the fitted dose curve; in most records, active means well fitted inhibition curve with a large enough effect; inconclusive means small, poorly fitted or top-dose-only effect; inactive means no such curve, though single readings can be large or run the other way.

The nature of the test: Orthogonal mCherry assay for qRT-PCR qHTS of selected Zika virus inhibitors. Conditions: Vero cells, ZIKV-mCherry infection imaging, 48-72 h; series mostly up to 32.6 µM; activity change, negative = inhibition: at the top concentration. The source says:
Description: Assay Submitters (PI): Avindra Nath, Ph.D., National Institute of Neurological Disorders and Stroke (NINDS), Bethesda, MD Radhakrishnan Padmanabhan, Ph.D., Georgetown University (GU), Washington D.C. Zika Virus causes congenital defects, including microcephaly and is associated with Guillain-Barre syndrome, eningoencephalitis and myelitis in infected adult. […] Using a target-based approach, we hope to establish a screening paradigm to uncover novel, cell-active NS2B-NS3 protease (Zika Virus) specific inhibitors from NCATS' collection of small molecules using qHTS. […] Four assay panel was created to identify potential Zika Virus inhibitors. Namely, (1) GU unlinked NS2B-NS3 AMC tagged protease qHTS, (2) GU unlinked NS2B-NS3 Rhodamine tagged protease qHTS, (3) NINDS linked NS2B-NS3 AMC tagged protease qHTS, (4) NINDS linked NS2B-NS3 Rhodamine tagged protease qHTS. Inhibitors of the Zika virus primary screens are confirmed using qRT-PCR secondary assays, mCherry orthogonal assay, and Vero cells viability counterscreen. Early Translation Branch (ETB) National Center for Advancing Translational Sciences (NCATS), Rockville, MD National Institute of Health (NIH), Bethesda, Maryland
384 well ZIKV-mCherry Assay: We have developed a new orthogonal imaging assay in 384-well plate format, which uses recombinant virus ZIKV-mCherry in Vero cells. Briefly, 30 microL of Vero cells derived from a green monkey cell line, were dispensed by Multidrop Dispenser into a clear solid bottom black 384 well plate (ultracarrier, Perkin Elmer LifeSciences) at a concentration of 5,000 cells per well. The plate was incubated overnight in a CO2 incubator at 37 degrees C. Compounds were delivered as a 126 nL DMSO solution by Kalypsys pintool transfer. Following compound transfer, 10 microL of ZIKV-mCherry was added at an MOI of 1 and incubated in a CO2 incubator for 48-72 hrs at 37 degrees C. After sufficient incubation of infected cells in test plates, 8 microL of 32% PFA was dispensed into assay plates to fix cells and incubated for 20 min at room temperature. Plates were washed 3 times with PBS using BioTek EL406 microplate washer/dispenser. After washing, 30 microL of PBS with 0.01% TX-100 containing Hoechst dye was dispensed into the each well of the plates for nuclear staining. 384-well plates were imaged on an automated, widefield high content imager (INCell 2200, GE Healthcare) using a 10x/0.45 NA lens and standard DAPI (nuclear stain) and mCherry (cy5) excitation and emission filters. The TIFFs were quantitated using the canned Multi Target Analysis protocol (GE Investigator Workstation software v3.7.2). Briefly, nuclei from the DAPI channel were identified using top hat segmentation and a sensitivity setting of 96 and minimum size area of 35 microm2. A recombinant Zika viral infection was monitored in the Cy5 channel (cells) using a 2 microm collar dilation from the nuclear bitmap. mCherry objects with an average nuclear RFU intensity above 450 (3 stdev above mean negative control wells) were considered "mcherry positive" and data was analyzed by percent infection rate.
For orientation: Quantitative PCR measures a nucleic acid by following its amplification.
Take `CC(C)c1onc(-c2c(Cl)cccc2Cl)c1COc1ccc(/C=C/c2cccc(C(=O)O)c2)c(Cl)c1`: the Potency was 25.1 µM (active).

For `N#CC1C(=O)Nc2scc(-c3ccc(-c4ccccc4O)cc3)c2C1=O` (centres undefined), the “activity change, negative = inhibition” value is -51%.

Regarding `Nc1ccn([C@@H]2O[C@H](CO)[C@@H](O)C2(F)F)c(=O)n1`, the “activity change, negative = inhibition” value is -78.4%.

On to `CC(C)c1cc(C(C)C)c(CC(=O)NS(=O)(=O)Oc2c(C(C)C)cccc2C(C)C)c(C(C)C)c1`, for which the “activity change, negative = inhibition” value is -70.7%.

Regarding `CN(Cc1ccc(C(=O)O)cc1)c1ccc(OCc2c(-c3c(Cl)cccc3Cl)noc2C2CC2)nc1C(F)(F)F`, the Potency is 14.1 µM (active).

As for `CC1=C(C(=O)OCc2ccccc2)C(c2ccc(-c3ccccc3)cc2)NC(=O)N1CCCCCC(=O)O` (centres undefined), the “activity change, negative = inhibition” value is -69.4%.

As for `COc1cc2c(c(O)c1OC/C=C(\C)CC/C=C(/C)CCC=C(C)C)CN(C(CCC(=O)O)C(=O)O)C2=O` (centres undefined), the “activity change, negative = inhibition” value is -21.6% [at 16.3 µM].

`COc1cccc(-n2nc(C(=O)O)cc2-c2ccc(C3CCCCC3)c(Cl)c2)c1`: the Potency was 25.1 µM (active).

On to `Cc1cc(NC(=O)c2ccc(Cl)c(Cl)c2)ccc1-c1cc2ccccc2oc1=O`, for which the “activity change, negative = inhibition” value was 33.7%.

In the case of `CC[C@H](C)[C@H]1O[C@]2(CC[C@@H]1C)C[C@@H]1C[C@@H](C/C=C(\C)[C@@H](O[C@H]3C[C@H](OC)[C@@H](O[C@H]4C[C@H](OC)[C@@H](O)[C@H](C)O4)[C@H](C)O3)[C@@H](C)/C=C/C=C3\CO[C@@H]4[C@H](O)C(C)=C[C@@H](C(=O)O1)[C@]34O)O2`, the “activity change, negative = inhibition” value was 3.23%.

Consider `CC(C)c1ccc2c(c1)c(SC(C)(C)C)c(CC(C)(C)C(=O)O)n2Cc1ccc(Cl)cc1`, for which the “activity change, negative = inhibition” value was -24.6%.

In the case of `Oc1cc2ccccc2c2ccccc12`, the “activity change, negative = inhibition” value was 8.44% [at 65.2 µM].

For the compound `CC(C)=CCc1c2c(c3occ(-c4ccc(O)c(O)c4)c(=O)c3c1O)C=CC(C)(C)O2`, the “activity change, negative = inhibition” value is -39%.

As to `COc1ccc(NS(=O)(=O)c2ccc(NS(=O)(=O)c3ccc4c(c3)OCCO4)cc2)cc1`, the “activity change, negative = inhibition” value is -5.78%.

As to `O=C(Nc1ccc([N+](=O)[O-])cc1Cl)c1cc(Cl)ccc1O`, the “activity change, negative = inhibition” value was -81.4%.

Turning to `CC1(C)CCC(CN2CCN(c3ccc(C(=O)NS(=O)(=O)c4ccc(NCC5CCOCC5)c([N+](=O)[O-])c4)c(Oc4cnc5[nH]ccc5c4)c3)CC2)=C(c2ccc(Cl)cc2)C1`, the “activity change, negative = inhibition” value is 288%.

With `Oc1cccc(-c2c3nc(c(-c4cccc(O)c4)c4ccc([nH]4)c(-c4cccc(O)c4)c4nc(c(-c5cccc(O)c5)c5ccc2[nH]5)CC4)C=C3)c1`, the Potency is 7.08 µM (active).

With `Cc1cc(C(C#N)c2ccc(Cl)cc2)c(Cl)cc1NC(=O)c1cc(I)cc(I)c1O` (centres undefined), the “activity change, negative = inhibition” value was -28.4%.

For `O=C1NC(=O)/C(=C/c2ccc3c(c2)OC(F)(F)O3)S1`, the “activity change, negative = inhibition” value was 0.686%.

Consider `COc1c(C)c2c(c(O)c1C/C=C(\C)CCC(=O)O)C(=O)OC2`, for which the “activity change, negative = inhibition” value is -80.8%.

Turning to `Cc1cc2c(C(C)C)c(O)c(O)c(C=O)c2c(O)c1-c1c(C)cc2c(C(C)C)c(O)c(O)c(C=O)c2c1O`, the “activity change, negative = inhibition” value is -104%.

Consider `Nc1ncnc2c([C@@H]3N[C@H](CO)[C@@H](O)[C@H]3O)c[nH]c12`, for which the Potency was 14.1 µM (active).

With `Cc1cccc(C)c1NS(=O)(=O)c1ccc(NS(=O)(=O)c2ccc3c(c2)OCCO3)cc1`, the Potency was 3.55 µM (active).

Consider `Cc1ccc(-n2[nH]c(C)c(N=Nc3cccc(-c4cccc(C(=O)O)c4)c3O)c2=O)cc1C`, for which the “activity change, negative = inhibition” value was 539%.
